# Most compounds without a hit are left out; they make up all but 1.1% or so of the library.
# OPRM1-OPRD1 ag – agonists of human mu-delta opioid receptor heterodimerization; 0.3% of 340,000 active; P35372+P41143; cells, OPRM1-OPRD1 heterodimerization, luminescence; activation, % at 9.3 µM; in the data active = activation above about 18%;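 note: 0% = vehicle-treated cells and 100% = reference agonist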
# HTR5A inv ag – inverse agonist of human HTR5A in OPRM1-OPRD1 counter-screen; P47898; HTR5A cell line, luminescence, inverse agonism; inhibition, % at 9.3 µM; 0.083% of 340,000 active; in the data active = inhibition mostly above about 23%, no sharp cut-off; inactive = mostly below about 18%;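 note: 0% = cells with DMSO and 100% = no-cell wells with DMSO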
# Target sequence (P47898 whole entry, looked up): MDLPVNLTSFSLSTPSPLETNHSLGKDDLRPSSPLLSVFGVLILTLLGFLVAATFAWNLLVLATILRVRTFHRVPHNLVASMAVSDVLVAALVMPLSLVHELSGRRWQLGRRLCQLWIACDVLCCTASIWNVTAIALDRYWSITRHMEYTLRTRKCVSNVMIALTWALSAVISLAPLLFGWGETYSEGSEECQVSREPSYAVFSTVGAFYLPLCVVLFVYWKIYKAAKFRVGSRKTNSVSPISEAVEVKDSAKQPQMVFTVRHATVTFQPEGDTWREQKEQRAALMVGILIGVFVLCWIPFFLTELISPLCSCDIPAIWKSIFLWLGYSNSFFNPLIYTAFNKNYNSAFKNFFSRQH
# MOR-DOR inv ag – inverse agonists of human mu-delta opioid receptor heterodimerization; P35372+P41143; cell-based MOR-DOR heterodimer luminescence, inverse agonism; inhibition, % at 9.3 µM; 0.21% of 340,000 active; AID 504357; in the data active = inhibition above about 22%, passing the limit was not always enough;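 note: 0% = cells with DMSO and 100% = wells without cells with DMSO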
# HTR5A ag ctr – counter-screen for OPRM1-OPRD1 agonists: human HTR5A agonism; activation, % at 9.3 µM; 0.61% of 340,000 active; AID 504692; HTR5A agonist assay, luminescence, cell-based; P47898; in the data active = activation mostly above about 9.5%, no sharp cut-off; inactive = mostly below about 7.6%;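 note: 0% = cells with vehicle only and 100% = reference agonist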
# * = called active by the depositor; i = inactive.
SMILES,OPRM1-OPRD1 ag,HTR5A inv ag,MOR-DOR inv ag,HTR5A ag ctr
O=C1c2ccccc2C(=O)N1Nc1ccc([N+](=O)[O-])cc1[N+](=O)[O-],-2.5,35.3*,12.2,-9.5
CCn1c(SCC(=O)Nc2ccc3c(c2)OCCO3)nnc1C1CC1,-1.9,4.6,12.5,-1.6
CCCc1nnc(SCC(=O)N2CCOCC2)n1Cc1ccco1,2.8,-0.3,-16.6,9.6*
COc1ccc(C(=O)CNc2ccccc2CO)cc1,-2.9,1.1,15.9,-0.4
Cc1ccc(N(CC(=O)NCC2CCCO2)S(=O)(=O)c2ccccc2)c(C)c1 (stereo not drawn),-0.4,-39.5,1.9,14.0*
O=C(/C=C/C(Cl)(Cl)Cl)Nc1ccc(Cl)cc1,18.1*,-63.4,-79.2,16.5*
O=C1c2ccccc2-c2nnc(-c3ccc(O)cc3)cc21,-3.9,-7.0,18.3,-2.4
Cn1c(N)c(C(=O)COC(=O)C2(c3ccc(F)cc3)CCCC2)c(=O)n(C)c1=O,1.4,17.8,-8.0,8.4*
COc1ccc(C(=O)CC2OC(=O)c3c2ccc(OC)c3OC)cc1 (stereo not drawn),0.8,-39.9,-4.9,12.7*
OCC[C@@H]1NCc2cc(CO)cc(-c3ccccc3)c21,-3.3,8.7,15.3,-2.5
Cc1nc(C)c(Oc2cccc(C(F)(F)F)c2)c(=O)[nH]1,-2.1,-0.8,11.0,-2.3
CCOC(=O)c1ccc(S(=O)(=O)NNC(=O)Cc2csc(C)n2)cc1,-2.6,18.2,10.0,-7.3
CN(C(=O)c1cccc(NC(=O)c2cccs2)c1)c1ccccc1,-0.3,12.2,1.5,11.1*
COC(=O)c1cccc(NC(=O)CCNC(=O)c2ccco2)c1,2.6,-28.6,-16.2,13.2*
O=C(NC1CC1)c1cccc(NC(=O)c2cn3ccccc3n2)c1,-5.1,-9.2,20.1,13.0*
Cc1ccc(C)c(C(=O)COC(=O)CNS(=O)(=O)c2ccccc2)c1,0.1,-0.2,-0.6,0.1
CC(C)[C@H](NC(=O)C1CCN(C(=O)[C@@H]2CCCN2)CC1)C(=O)NCc1ccc(F)cc1,-2.5,10.7,12.6,0.7
Clc1ccc(OCCCNCc2ccccc2)c2ccccc12,6.6,-38.6,-30.4,10.4*
COc1cccc(C(=O)Oc2ccc3ccc(=O)oc3c2)c1,0.2,3.5,-1.0,-0.9
CCc1ccc(N(CC(=O)NCc2ccc(F)cc2)C(=O)c2csnn2)cc1,-1.9,-23.2,9.9,9.4*
C/C(CC(=O)Nc1ccc(N(C)C)cc1)=N\NC(=O)c1ccccn1,-3.2,-9.3,14.9,-3.5
Cc1cc(C)nc(N2CCN(C(=O)CCC(=O)Nc3nnc(C(C)C)s3)CC2)n1,-2.3,-9.6,11.8,-0.5
COc1cc(/C=C2\SC(=S)N(C(C(=O)O)c3ccccc3)C2=O)ccc1O (stereo not drawn),-3.4,19.8,16.8,-6.7
O=C(NC1CC1)C1CC(=O)N(c2cccc(Cl)c2)C1 (stereo not drawn),-2.8,8.6,14.6,0.1
NC(=O)CCCn1c(C(=O)c2cc(Cl)c(N)c(Cl)c2)c2ccc([N+](=O)[O-])cc2[n+]1[O-],5.0,-4.6,-27.1,1.8
SMILES,OPRM1-OPRD1 ag,HTR5A inv ag,MOR-DOR inv ag,HTR5A ag ctr
O=C(CCc1ccc(S(=O)(=O)N2CCOCC2)cc1)Nc1ccc(F)c(F)c1F,-3.8,-11.3,15.0,4.5
CC(=O)Nc1nonc1NC(C)=O,0.1,6.0,-0.3,-2.3
CN(C)CCCN(C(=O)c1ccc(N2C(=O)CCC2=O)cc1)c1nc2c(F)cccc2s1,-2.3,-36.2,12.3,13.3*
CC[C@]12c3[nH]c4cc(-c5ccco5)ccc4c3CCN1C(=O)[C@@H](CC(=O)NCc1cccc(C(F)(F)F)c1)C[C@@H]2C(=O)N1CCN(C(=O)c2ccco2)CC1,0.2,-12.1,-0.8,3.5*
O=C(NC1CCCCC1)C(c1cccnc1)N(C(=O)CCl)c1cccc(Cl)c1 (stereo not drawn),34.6*,-76.3,-183.2,36.3*
CC(=O)N/C(=C\c1ccccc1)C(=O)OCc1cccc(S(=O)(=O)N(C)C)c1,0.5,-33.7,-2.1,9.4*
CCCOC(=O)C(=O)NNc1ccccc1,0.0,-6.2,-0.2,2.2
Cc1ccc(NC(=O)c2cc(-c3ccc(F)cc3)on2)cc1C,-2.3,-12.6,12.3,4.6
Cc1ccccc1-n1c(SCC(=O)NCC2CCCO2)nc2c([nH]c3ccccc32)c1=O (stereo not drawn),-9.7,52.4*,53.6*,-16.0
CCCCSc1ccc(NC(=O)c2cccnc2)cc1,0.4,-11.7,-2.3,11.9*
Cc1ccc2c(c1)c1c3n2CCCNC3CCC1 (stereo not drawn),3.0,10.0,-14.8,10.4*
CC(CNC(=O)CN1C(=O)NC2(CCCCC2)C1=O)c1ccccc1 (stereo not drawn),-1.8,4.9,6.9,3.7
COc1ccccc1N1CCN(C(=O)CCc2nnc3ccc(N4CCOCC4)nn23)CC1,-1.9,-7.7,9.9,2.0
Cc1cc(C(=O)COC(=O)c2ccc(O)cc2)c(C)n1CC1COc2ccccc2O1 (stereo not drawn),2.2,-42.8,-11.5,12.3*
CC1(C)Oc2ccc3ccc(=O)oc3c2/C(=C/O)C1=O,-1.0,-11.5,5.5,13.5*
CCCc1cc(=O)n2nc(N3CCC(C(=O)Nc4c(F)c(F)c(F)c(F)c4F)CC3)sc2n1,-2.9,-7.5,14.4,-1.7
CC(=O)NC1CC2CCCC(C1)N2Cc1ccc(C)cc1 (stereo not drawn),-2.1,-3.3,11.8,14.0*
OC12CC3C[C@H](C1)C(N1CCOCC1)[C@@H](C3)C2 (stereo partly drawn),-1.0,-34.6,5.0,10.2*
CCOc1ccc(N(CC(=O)NCc2ccc(F)cc2)C(=O)CCC(=O)Nc2nccs2)cc1,0.9,-10.7,-7.2,12.7*
Cc1ccc(S(=O)(=O)CCC(=O)OCC(=O)c2ccc(C)c(C)c2)cc1,-1.8,-29.4,9.7,2.1
COCCN1C=C2C(=O)C(C)(OC(=O)c3cccs3)C(=O)C=C2C=C1CCCC(=O)OC (stereo not drawn),-0.4,2.5,2.4,13.9*
COc1cc(/C=N/Nc2ccccc2[N+](=O)[O-])cc(OC)c1O,4.0,-9.2,-18.7,3.3
CCN(CC)c1ccc(/C=N/N2CCN(Cc3ccc(Cl)cc3)CC2)c(O)c1,-2.5,-39.5,12.9,12.6*
COC(=O)CCC(=O)OC1(C)C(=O)C2=CN(C3CC3)C(c3ccc(OC)cc3)=CC2=C(Br)C1=O (stereo not drawn),9.4,-53.0,-52.7,9.4*
O=C(Nc1ccc(Cl)cc1)/C(=C/c1cccc(O)c1)c1nc2ccccc2s1,6.5,-41.4,-33.7,11.3*
SMILES,OPRM1-OPRD1 ag,HTR5A inv ag,MOR-DOR inv ag,HTR5A ag ctr
N#Cc1ccccc1OCC(=O)Nc1c(C(=O)C2CC2)oc2ccccc12,2.4,-41.3,-13.7,14.2*
COc1ccc2c(c1)CC/C2=N\OC(=O)c1cccc(C)c1,6.9,-1.1,-33.4,13.8*
Cc1ccc(CN2C(=O)C(Cc3ccccc3)Nc3ncnc(N4CCN(c5ccccc5)CC4)c32)cc1 (stereo not drawn),-8.8,55.2*,50.9*,-22.3
CCC(CC)c1nnc(NC(=O)CCc2ccccc2OC)s1,-0.8,4.6,5.8,-1.7
COc1ccc(-c2cc(C(=O)O)no2)cc1,-2.3,-26.4,11.4,9.8*
Cc1ccc(S(=O)(=O)N/N=C/c2ccccc2F)cc1[N+](=O)[O-],-2.2,-45.6,10.1,12.4*

# Screening data from PubChem.
